Results as given in ChEMBL document CHEMBL1157539, “Thousands of chemical starting points for antimalarial lead identification” (Nature, 2010).

Columns and labels:
Format in all cases: functional
Plasmodium falciparum [1] = assay: GSK_TCMDC: Inhibition of Plasmodium falciparum 3D7 in whole red blood cells, using parasite LDH activity as an index of growth. Test compounds present at 2uM
Plasmodium falciparum [2] = assay: GSK_TCMDC: Inhibition of Plasmodium falciparum Dd2 in whole red blood cells, using parasite LDH activity as an index of growth. Test compounds present at 2uM
HepG2 = assay: GSK_TCMDC: Percent inhibition of human HepG2 cell line. Test compounds present at 10uM.

CCn1cc(-c2nc(-c3cc(OC)cc(OC)c3)no2)c(=O)c2ccccc21
Inhibition (Plasmodium falciparum [1]): 89%
Inhibition (Plasmodium falciparum [2]): 77%
Inhibition (HepG2): 0%

N#Cc1cccc(NC(=O)Nc2cccc(-c3cccc(-c4nc5cc(C(F)(F)F)ccc5[nH]4)c3)c2)c1
Inhibition (Plasmodium falciparum [1]): 100%
Inhibition (Plasmodium falciparum [2]): 99%
Inhibition (HepG2): 74%

CC(=O)Nc1ccc(C(=O)Nc2cccc(-c3cccc(-c4nc5cc(C(F)(F)F)ccc5[nH]4)c3)c2)cn1
Inhibition (Plasmodium falciparum [1]): 100%
Inhibition (Plasmodium falciparum [2]): 97%
Inhibition (HepG2): 8%

CN1CCC(OC(=O)c2cc3cc(-c4ccccc4)ccc3n2S(=O)(=O)c2ccccc2)CC1.Cl
Inhibition (Plasmodium falciparum [1]): 88%
Inhibition (Plasmodium falciparum [2]): 10%
Inhibition (HepG2): 31%

CCCc1cc(Cc2cnc(N)nc2N)cc(CCC)c1OCCCC(=O)OCC
Inhibition (Plasmodium falciparum [1]): 94%
Inhibition (Plasmodium falciparum [2]): 0%
Inhibition (HepG2): 0%

COc1cc(OC)cc(-c2nn(-c3ccc([N+](=O)[O-])cc3C#N)c(=S)n2CC2CCCO2)c1 (configuration not stated)
Inhibition (Plasmodium falciparum [1]): 98%
Inhibition (Plasmodium falciparum [2]): 75%
Inhibition (HepG2): 9%

OC(CNCc1ccccc1Oc1ccccc1)c1cc(Br)cs1 (configuration not stated)
Inhibition (Plasmodium falciparum [1]): 94%
Inhibition (Plasmodium falciparum [2]): 79%
Inhibition (HepG2): 0%

CC(C)COc1ccc(Cl)cc1Cc1ccc(-c2nc3cnc4ccccc4c3[nH]2)o1
Inhibition (Plasmodium falciparum [1]): 87%
Inhibition (Plasmodium falciparum [2]): 26%
Inhibition (HepG2): 21%

CCOC(=O)c1cnc2cc(N3CCCC3)c(Cl)cc2c1OCC
Inhibition (Plasmodium falciparum [1]): 97%
Inhibition (Plasmodium falciparum [2]): 97%
Inhibition (HepG2): 0%

Cc1cc(N/N=C/c2cccc([N+](=O)[O-])c2)c2ccc(F)cc2n1
Inhibition (Plasmodium falciparum [1]): 100%
Inhibition (Plasmodium falciparum [2]): 98%
Inhibition (HepG2): 0%

N#Cc1ccc(N(CCOc2ccc(Cl)c(Cl)c2)Cc2ccccc2C(F)(F)F)cc1C(F)(F)F
Inhibition (Plasmodium falciparum [1]): 90%
Inhibition (Plasmodium falciparum [2]): 57%
Inhibition (HepG2): 13%

COC(=O)C(=O)c1c(-c2ccccc2)c(-c2ccc(OC)c(OC)c2)c2c3cc(OC)c(OC)cc3ccn12
Inhibition (Plasmodium falciparum [1]): 97%
Inhibition (Plasmodium falciparum [2]): 89%
Inhibition (HepG2): 2%

Cc1cc(N)c2cc(NC(=O)/C=C/c3ccccc3)ccc2n1
Inhibition (Plasmodium falciparum [1]): 100%
Inhibition (Plasmodium falciparum [2]): 68%
Inhibition (HepG2): 20%

O=C(NC1CCN(CCN2CCC(c3cn(CCO)c4ccccc34)CC2)CC1)c1ccc(-c2ccc(C(F)(F)F)cc2)cc1
Inhibition (Plasmodium falciparum [1]): 98%
Inhibition (Plasmodium falciparum [2]): 54%
Inhibition (HepG2): 30%

COc1ccccc1Cc1c(C)nc2nc(N)nc(N)c2c1C.Cl
Inhibition (Plasmodium falciparum [1]): 96%
Inhibition (Plasmodium falciparum [2]): 2%
Inhibition (HepG2): 69%

CCCCC(=O)N(CCOC)Cc1ccc(-c2ccc(CNCCC)cn2)cc1.O=C(O)C(F)(F)F
Inhibition (Plasmodium falciparum [1]): 99%
Inhibition (Plasmodium falciparum [2]): 68%
Inhibition (HepG2): 30%

O=C(O)C(F)(F)F.c1cc(CN2CCN(CCN3CCOCC3)CC2)cc(-c2cccc(-c3nc4ccccc4[nH]3)c2)c1
Inhibition (Plasmodium falciparum [1]): 100%
Inhibition (Plasmodium falciparum [2]): 100%
Inhibition (HepG2): 29%

O=C(O)c1ccc(OCOCOc2ccc(C(=O)O)c(O)c2)cc1O
Inhibition (Plasmodium falciparum [1]): 99%
Inhibition (Plasmodium falciparum [2]): 0%
Inhibition (HepG2): 0%

Br.CCOCc1cn(CC(=O)c2ccc(-c3ccccc3)cc2)c(C)nc1=N
Inhibition (Plasmodium falciparum [1]): 93%
Inhibition (Plasmodium falciparum [2]): 72%
Inhibition (HepG2): 13%

CC(Cc1ccc(CNC(=O)NCc2ccc(CC(C)NCCc3cccc(Cl)c3)cc2)cc1)NCCc1cccc(Cl)c1 (configuration not stated)
Inhibition (Plasmodium falciparum [1]): 100%
Inhibition (Plasmodium falciparum [2]): 44%
Inhibition (HepG2): 100%

CCn1c(CN2CCC(C)CC2)nc2cc(NC(=O)c3cccs3)ccc21
Inhibition (Plasmodium falciparum [1]): 91%
Inhibition (Plasmodium falciparum [2]): 95%
Inhibition (HepG2): 40%

CC(C)NC(=N)NN=Cc1ccc(Cl)c(Cl)c1
Inhibition (Plasmodium falciparum [1]): 100%
Inhibition (Plasmodium falciparum [2]): 12%
Inhibition (HepG2): 0%

Cc1oc(-c2ccccc2)nc1CCOc1ccc(C[C@H](Nc2ccccc2C(=O)c2ccccc2)C(=O)NCc2ccccn2)cc1
Inhibition (Plasmodium falciparum [1]): 88%
Inhibition (Plasmodium falciparum [2]): 54%
Inhibition (HepG2): 0%

Cc1ccc(-c2nnc(-c3ccc(C(=O)NC4CCN(Cc5ccc(C#N)cc5)CC4)cc3)o2)cc1Br
Inhibition (Plasmodium falciparum [1]): 91%
Inhibition (Plasmodium falciparum [2]): 7%
Inhibition (HepG2): 41%

O=C(/C=C/c1ccc([N+](=O)[O-])cc1)N1CCC(NS(=O)(=O)c2cccc(C(F)(F)F)c2)CC1
Inhibition (Plasmodium falciparum [1]): 94%
Inhibition (Plasmodium falciparum [2]): 8%
Inhibition (HepG2): 0%

Cc1cccc(N2CCN(C3CCC(NC(=O)c4cc5ccccc5[nH]4)CC3)CC2)c1C (configuration not stated)
Inhibition (Plasmodium falciparum [1]): 100%
Inhibition (Plasmodium falciparum [2]): 21%
Inhibition (HepG2): 49%

CCCCCC(C)C(C)c1cc(O)c2c(c1)OC(C)(C)CC2(O)c1ccccn1 (configuration not stated)
Inhibition (Plasmodium falciparum [1]): 98%
Inhibition (Plasmodium falciparum [2]): 3%
Inhibition (HepG2): 0%

O=C(Nc1cccc(-c2ccc(-c3nc4cc(C(F)(F)F)ccc4[nH]3)cc2)c1)c1ccoc1
Inhibition (Plasmodium falciparum [1]): 98%
Inhibition (Plasmodium falciparum [2]): 42%
Inhibition (HepG2): 76%

N#Cc1ccc(-c2ccc(C(=O)NC3CCN(CCN4CCC(c5cn(CCO)c6ccccc56)CC4)CC3)cc2)cc1
Inhibition (Plasmodium falciparum [1]): 100%
Inhibition (Plasmodium falciparum [2]): 79%
Inhibition (HepG2): 30%
